Source: PubChem BioAssay (several laboratories)
Most compounds without a hit are left out; they make up all but 2.8% or so of the library.
Mcl1-Bid inh – Mcl-1/Bid interaction inhibition; AID 1021; inhibition, % at 21.7 µM; TR-FRET Mcl-1/Bid-Dy647 peptide binding, 1536-well; Q07820; hit rate 0.97% among 220,000;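 active means compounds that cut the binding signal by more than half at the single screening dose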;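 further: His-tagged Mcl-1 with europium anti-His antibody binding Bid BH3 peptide; 0% = Mcl-1 plus peptide wells and 100% = peptide-only wells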
Target sequence (Q07820 whole entry, looked up): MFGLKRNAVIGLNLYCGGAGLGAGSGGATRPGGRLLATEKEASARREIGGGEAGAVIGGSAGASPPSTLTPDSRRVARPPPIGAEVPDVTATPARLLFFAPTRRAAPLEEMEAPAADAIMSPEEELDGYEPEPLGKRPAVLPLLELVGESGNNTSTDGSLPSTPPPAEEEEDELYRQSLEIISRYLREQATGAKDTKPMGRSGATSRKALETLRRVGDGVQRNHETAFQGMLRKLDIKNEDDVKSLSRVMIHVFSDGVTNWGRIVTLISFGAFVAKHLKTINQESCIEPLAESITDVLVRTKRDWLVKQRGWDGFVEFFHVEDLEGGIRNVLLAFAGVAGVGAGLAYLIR
m-calpain inh – inhibitors of pig calpain II. purified calpain II, fluorogenic peptide substrate, 30 min. inhibition, % at 16 µM. hit rate 0.37% among 220,000. AID 1236;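 active means inhibition above about 50%, limit read from the data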
Bim-Mcl-1 – human Bim-Mcl-1 interaction inhibition; AID 1009; Q07820; hit rate 0.1% among 190,000; inhibition, % at 10 µM; Bead-based flow cytometry, Bim peptide-Mcl-1 binding; in the data active means inhibition above about 40%;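 further: 0% = no compound tracer wells and 100% = peptide blocker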
Mcl1-Noxa inh – Mcl-1/Noxa interaction inhibition; TR-FRET Mcl-1/Noxa peptide binding, 2 h; inhibition, % at 21.7 µM; hit rate 1.5% among 220,000; AID 1022;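 active means compounds that cut the protein-peptide binding signal by more than 50% relative to plate controls in a single-dose test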;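 further: His-tagged Mcl-1 with rhodamine Noxa BH3 peptide and terbium anti-His antibody; 0% = Mcl-1 plus Noxa peptide wells and 100% = peptide-only wells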
TNF death inh – TNF-alpha cell death inhibition in Jurkat FADD-/- cells; hit rate 0.068% among 220,000; Jurkat FADD-/- TNF necroptosis rescue, ATP luminescence, 24 h; 0 = TNF only, 100 = no-TNF cells; activation (protection from cell death), % at 10 µM;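 active means activation, meaning protection from cell death, of at least 50% relative to plate controls; inactive means activation below 50%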;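 further: necroptosis triggered by 40 ng/mL TNF-alpha added together with compound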
zVAD death inh – L929 zVAD cell death inhibition | viability rescue, % at 10 µM | L929 zVAD necroptosis rescue, ATP luminescence, 24 h; with zVAD 60 µM | hit rate 0.38% among 220,000;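 active means activation, scaled between plate controls, above about 75%, limit read from the data; inactive means activation under that limit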;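 further: 0% = zVAD with DMSO and 100% = DMSO alone without zVAD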
zVAD death conf – confirmed blocker of zVAD induced death in L929 cells. shares compounds with zVAD death inh. hit rate 16% among 760. activation (protection from necroptosis), % at 10 µM. L929 zVAD-induced necroptosis rescue, ATP luminescence, 24 h;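 active means mean protection from necroptosis of at least 50% over duplicate tests; inactive means mean protection below 50%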;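 further: 0% = cells with zVAD alone and 100% = vehicle cells without zVAD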
* marks the source's active call; other numbers are inactive results; nt = no result given.

SMILES	Mcl1-Bid inh	m-calpain inh	Bim-Mcl-1	Mcl1-Noxa inh	TNF death inh	zVAD death inh	zVAD death conf
COc1cc(NC(=O)Cn2nnc(-c3ccncc3)n2)cc(OC)c1	1	-47	-2	13	-4	77*	30
O=C(Nc1ccc(-c2nnc(-c3ccccc3)o2)cc1)C(F)(F)F	7	-25	-3	-7	-2	1	nt
O=C(Cn1nnc(-c2ccncc2)n1)Nc1ccc2c(c1)CCC2	-12	-62	-2	6	1	81*	39
CCN(CC)C(=O)C(=O)N/N=C/c1ccc(Br)cc1	-12	-29	-2	-5	-1	1	nt
COCC(C)n1c(C)cc(C(=O)CSc2nnnn2-c2ccc(O)cc2)c1C (centres undefined)	-33	5	-2	20	0	76*	47
Cc1ccc(NC(=O)CSc2ccc(-c3cccnc3)nn2)cc1Cl	-17	-63	2	-29	1	82*	1
CCCOc1ccc(-c2c(C(=O)N/N=C/c3ccc(OCC)cc3)nnn2-c2nonc2N)cc1	-22	-348	-5	-1	1	2	nt
O=c1c2ccccc2nnn1CCO	-16	-17	-3	8	0	1	nt
O=C(NC(=S)NCc1nc2ccccc2[nH]1)c1ccc(F)cc1	-35	-2	1	-11	18	84*	17
C=CCn1c(SCc2ccc(C(=O)Nc3nccs3)cc2)nnc1-c1ccc(C)c(Cl)c1	-36	-21	-1	17	9	103*	60*
CN(C)C(=O)c1ccc(-c2nnc(NCc3ccccc3)c3ccccc23)cc1	-51	-6	-14	-7	2	75*	36
CC(=O)OCC1=C(C(=O)O)N2C(=O)C(NC(=O)CCn3nc(C(F)(F)F)c(Br)c3C3CC3)C2SC1 (centres undefined)	35	-31	0	32	0	-1	nt
O=C(COc1ccccc1)n1nc(-c2ccc(Cl)cc2)nc1NCc1ccco1	1	-42	0	25	-1	83*	0
COc1cc(CCCN2C(N)=NC[C@@H]2Cc2ccccc2)cc(OC)c1OC	5	-3	nt	6	0	0	nt
Cc1ccc(NC(=O)c2ccc(N3CCOCC3)c([N+](=O)[O-])c2)cc1S(=O)(=O)N1CCOCC1	-6	0	-1	12	-4	77*	35
N#Cc1ccsc1NC(=O)CSc1nnnn1-c1ccc(O)cc1	-17	5	-1	66*	2	76*	41
Cc1ccc2c(c1)C(=O)c1ccccc1CS2=O (centres undefined)	-9	-6	-5	13	1	0	nt
COc1ccc(NC(=O)Nc2ccc(Cc3ccncc3)cc2)cc1OC	-37	16	0	0	0	82*	37
Cc1c(Cc2ccccc2)c(=O)oc2cc(O)ccc12	-18	-296	nt	10	0	1	nt
O=C(CSc1nnc(COc2ccccc2Cl)o1)NC(=O)NC1CCCC1	-14	31	0	8	-5	87*	35
Cc1cc(NO)c(C(C)C)cc1N=O	-12	5	-1	-11	-2	78*	8
COc1ccc(C(=O)CSc2nnc(CN3CCCCC3)n2-c2ccc(F)cc2)cc1OC	-6	27	-7	3	1	0	nt
Cc1ccc(S(=O)(=O)NC(C)(C)CN2CCc3ccccc3C2)cc1	-63	10	nt	-4	5	0	nt
Nc1nonc1-n1nnc(C(=O)N/N=C/c2ccc(Br)cc2)c1CSC1=NCCS1	-13	-38	-9	-5	-7	78*	2
COc1ccccc1NC(=O)Nc1ccc(Cc2ccncc2)cc1	-5	-2	0	9	4	78*	38
CCn1c(=S)[nH]c2scc(-c3cccs3)c2c1=O	-51	27	-6	13	-1	1	nt
Cc1noc(C)c1COC(=O)c1cnc(Cl)c(Cl)c1	-12	-17	1	-11	-4	3	nt
Oc1ccccc1N=Cc1ccc[nH]1	-99	-26	-3	7	8	97*	7
